Results on 51 compounds are retold here after ChEMBL document CHEMBL3988442, “University of Dundee, Small-Polar-MMV Screening Library” (2021).

Out of some 48,000 compounds screened, about 13,000 (27%) showed an effect of 50% or more. The list shows a part of the results.

The test concerns Wolbachia pipientis. Kind of test: Anti-Wolbachia Cell-Based Screen. The conditions noted are these: 5 µM. The arrangement: scale not given: in the data most compounds retested in dose-response had high values. The test is classed as functional.
For `CCn1cc2c(n1)C(COC)CN(Cc1ccccn1)C2` (stereo unspecified), the “Percent Effect” value is recorded as -2.413%.

As for `Cc1nn(C)cc1-c1cc(C(=O)NCC(C)(C)c2cccc(F)c2)n[nH]1`, the “Percent Effect” value worked out at 113.6%.

Consider `CNC(=O)c1cccc(CCNS(C)(=O)=O)c1`, for which the “Percent Effect” value is -1.562%.

As for `Cc1ccccc1C(N)c1ccncc1.Cl` (stereo unspecified), the “Percent Effect” value is 102.8%.

In the case of `CCc1nc(CN(C)c2nccc(N3CCCC(O)C3)n2)no1` (stereo unspecified), the “Percent Effect” value came to 114.5%.

Turning to `Cc1cnn(CCNCc2nc(Cc3ccccc3)no2)c1`, the “Percent Effect” value worked out at -7.265%.

For `CCOc1ccc(Cl)c(C(=O)N(C)C)n1`, the “Percent Effect” value was determined as -5.446%.

Take `CC(C)N1CCCC(CCCc2ccccn2)(C(=O)O)C1` (stereo unspecified): the “Percent Effect” value came to -10.26%.

As to `O=C(c1cccs1)N1CC[C@@H]2[C@H]1CCC(=O)N2c1ccccc1`, the “Percent Effect” value is reported as 4.251%.

In the case of `O=C(NCCn1ccnc1)c1cncc(Br)c1`, the “Percent Effect” value was 15.29%.

`O=C(NCCNc1cnccn1)C1CCN(C(=O)N2CCCC2)CC1`: the “Percent Effect” value is 14.69%.

As for `CCCS(=O)(=O)NCC1CCOc2ccccc2C1` (stereo unspecified), the “Percent Effect” value was -3.198%.

Turning to `NC(=O)C1CCN(c2nc3nccc(-c4ccccc4)c3c(=O)[nH]2)CC1`, the “Percent Effect” value is reported as -1.836%.

`O=c1cc(Cn2ccnc2)nc2n1CCCN(S(=O)(=O)C1CC1)C2`: the “Percent Effect” value is given as 102.1%.

On to `COCC(C)NC(=O)CCSc1ccc(F)cc1` (stereo unspecified), for which the “Percent Effect” value was determined as 4.419%.

In the case of `CN1CCN(C(=O)Cc2ccc(F)cc2)Cc2cccnc21.O=C(O)C(F)(F)F`, the “Percent Effect” value is -3.35%.

Regarding `COc1ncc(C2(O)CCN(Cc3cc(F)cc(F)c3)CC2)c(OC)n1`, the “Percent Effect” value was determined as 125.6%.

For `CCC(NC(=O)c1cc(CC(C)C)nn1C)c1cc(C)ccn1` (stereo unspecified), the “Percent Effect” value was 6.008%.

Turning to `C=Cn1ncc(CN2C[C@@H]3CCCN3C[C@@H]2CCSC)c1C`, the “Percent Effect” value was determined as 137.5%.

In the case of `c1cnc(Nc2cc(CCC3CCNCC3)ccn2)cn1`, the “Percent Effect” value came out at 61.48%.

Regarding `O=S(=O)(NCC1CCN(c2cnccn2)CC1)c1c(F)cccc1F`, the “Percent Effect” value was -13.03%.

In the case of `CCCN(c1ccccc1C(=O)O)S(=O)(=O)c1ccc2ccccc2c1`, the “Percent Effect” value is recorded as -7.662%.

Take `CCS(=O)(=O)N1CCc2ccc(NC(=O)NCCc3ccccc3)cc21`: the “Percent Effect” value amounted to 122.4%.

As to `O=C(c1cnc(C2CC2)s1)N1CCCCC1Cn1cccn1` (stereo unspecified), the “Percent Effect” value is on record as 5.861%.

Turning to `CCCc1nc(C)cc(NCCc2nnc(N)s2)n1`, the “Percent Effect” value turned out to be 113%.

In the case of `CC1=N[C@@]2(CC[C@@H]3CN(C(=O)NCC(C)C)C[C@@H]32)C(=O)N1C`, the “Percent Effect” value is 7.686%.

For the compound `CN(C)CCN1C(=O)CCC12CCCN(C(=O)c1cccnc1)CC2.O=C(O)C(F)(F)F.O=C(O)C(F)(F)F` (stereo unspecified), the “Percent Effect” value is reported as 104.4%.

Turning to `Cc1ccc(O)c(C(=O)N2CCC(CNC(=O)OC(C)(C)C)C2)c1` (stereo unspecified), the “Percent Effect” value is 18.78%.

As for `Cc1nc(C)n(CC2CN(c3ncccn3)Cc3nccn3C2)n1` (stereo unspecified), the “Percent Effect” value is listed as 9.978%.

For the compound `CNC(=O)c1cnc(/C=C/c2cc(OC)c(OC)c(OC)c2)s1`, the “Percent Effect” value was determined as 2.96%.

Consider `CCNC(=O)N1C[C@@H]2OCC(=O)N(C)[C@@H]2C1`, for which the “Percent Effect” value is -7.352%.

For `CNC(=O)Cc1ccc(NC(=O)NCC(C)c2ncc(C)s2)cc1` (stereo unspecified), the “Percent Effect” value was 5.803%.

With `CC(C)COC[C@@H]1CC[C@H]2[C@H](CCN2C(=O)c2ccncc2F)O1.O=C(O)C(F)(F)F`, the “Percent Effect” value is given as 105.1%.

`O=C(NCCNc1cncc(Br)c1)c1ccc(O)cc1`: the “Percent Effect” value is -0.2825%.

For the compound `O=C(C1CCCCC1)N1C[C@@H]2CCN(c3cnccn3)C[C@@H]2C1.O=C(O)C(F)(F)F`, the “Percent Effect” value stood at 86.55%.

Take `O=C(O)C(F)(F)F.c1csc(CNCC2COCc3c(-c4ccoc4)nnn3C2)n1` (stereo unspecified): the “Percent Effect” value was 7.766%.

In the case of `CC(C)(C)NS(=O)(=O)c1ccccc1CNCc1ccccc1`, the “Percent Effect” value is on record as 8.138%.

On to `Cc1occc(=O)c1OCc1noc(C(=O)NC2CCCC2)n1`, for which the “Percent Effect” value was 110.2%.

As to `COc1cc(N2CC[C@@H](OC)[C@@H]2Cc2ccccc2)ncn1`, the “Percent Effect” value is 2.999%.

Take `Cc1ccc([C@@H]2CN(C(=O)c3ccoc3C)C[C@H]2NC(=O)C2CC2)cc1`: the “Percent Effect” value is recorded as -4.07%.

Regarding `CCOC(=O)CN1CCC2(CC1)CC(NC(=O)c1ccccn1)CO2` (stereo unspecified), the “Percent Effect” value is -1.011%.

For `CN(C)CCn1ccc2ccc(NC(=O)c3ccncc3F)cc21`, the “Percent Effect” value is on record as -14.36%.

On to `CN(Cc1ccco1)C(=O)CN1CCCC1c1cccs1` (stereo unspecified), for which the “Percent Effect” value is listed as -12.25%.

As to `COCC(=O)N[C@H](C(=O)NC(C)c1cccc(C)c1C)C(C)C` (stereo partly specified), the “Percent Effect” value is recorded as 4.041%.

On to `Cc1cc(C(=O)N2CCCC3(COCCN(CCN(C)C)C3)C2)no1.O=C(O)C(F)(F)F.O=C(O)C(F)(F)F` (stereo unspecified), for which the “Percent Effect” value is -4.031%.

With `CC1CCCCN1C1CN(c2nc(C3CCCC3)nc3c2cnn3C)C1` (stereo unspecified), the “Percent Effect” value is 0.03102%.

With `O=C(Nc1ccccc1)C1=NOC2(CCCN(C(=O)C3CCCC3)C2)C1` (stereo unspecified), the “Percent Effect” value amounted to 104.4%.

For the compound `Cc1nc(CCN2CCC(Oc3ccccc3F)CC2)cs1`, the “Percent Effect” value amounted to -0.6309%.

In the case of `CN1CCOCC12CCN(c1ccc(C#N)cc1)CC2.O=C(O)C(F)(F)F`, the “Percent Effect” value was -6.092%.

As to `Cc1ccc2c(c1)C(NC(=O)C1CCN(S(C)(=O)=O)CC1)CC(C)(C)O2` (stereo unspecified), the “Percent Effect” value turned out to be 2.376%.

As for `O=C(C1CCCC1)N1CCCC([C@@H]2C[C@H](C(F)F)n3ncnc3N2)C1` (stereo partly specified), the “Percent Effect” value worked out at 108.9%.
